TDP1 cell noCPT – qHTS for Inhibitors of human tyrosyl-DNA phosphodiesterase 1 (TDP1): qHTS in cells in absence of CPT; 420,000 tested, 15% active; DT40 Tdp1-/- hTDP1 cells, no CPT, ATP luminescence, 48 h; Potency, µM (highest dose often 46.2 µM), inactives show at the highest dose activity change, negative = growth inhibition, most hits filed as inhibitors; AID 686978, 2013; note: % is set by controls: 0 for no effect and ±100 for the full control effect; nearly all actives have a fitted effect of over 55% in size
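Chicken DT40 Tdp1-/- cells stably complemented with human TDP1 were seeded at 400 cells/well with DMSO in place of 20 nM camptothecin. After compound pinning, cells grew at least 48 hr at 37 °C; viability read by CellTiter-Glo luminescence.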
ClpP mod – qHTS Assay for Activators of ClpP | ATP-dependent Clp protease proteolytic subunit (Bacillus subtilis (strain 168)), P80244 | purified B. subtilis ClpP, FRET peptide cleavage, 20 min | Potency, µM (titrated, usually from 57.5 µM), inactives show at the top dose activity change, negative = active | 340,000 tested, 1.9% active | AID 651965, 2013; active = well fitted falling curve with a large enough effect; inconclusive = small, poorly fitted or top-dose-only effect; inactive = no such curve, though single readings can be large or run the other way; note: the source files actives as falling curves though it sought activators and does not explain the sign; nearly all actives have a fitted effect of over 65% in size
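ClpP 10 microg/mL final, pH 8 Tris/KCl buffer with BSA, glycerol, Tween-20; compound pinned in; FRET-FV substrate; RT 20 min; Ex320/Em430; ΔFRET vs ADEP 5.8 microM, DMSO, no enzyme.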
TDP1 cell CPT – qHTS for Inhibitors of human tyrosyl-DNA phosphodiesterase 1 (TDP1): qHTS in cells in presence of CPT. Potency, µM (series often up to 46.2 µM), inactives show at the top dose activity change, negative = growth inhibition, hits mostly inhibitors. 420,000 tested, 12% active. chicken DT40 Tdp1-/-;hTDP1 cells + 20 nM CPT, ATP luminescence, 48 h. AID 686979, 2013; note: % is set by controls: 0 for no effect and ±100 for the full control effect; nearly all actives have a fitted effect of over 55% in size
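Cell growth measured by CellTiter-Glo luminescence after a minimum 48 h, 37 C compound exposure with 20 nM CPT in Tdp1-knockout DT40 cells stably expressing hTDP1, seeded 400/well; qHTS titration format.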
TDP1 inh – qHTS Assay for Inhibitors of Tyrosyl-DNA Phosphodiesterase (TDP1). recombinant TDP1, AlphaScreen DNA substrate cleavage. AID 485290, 2010. Potency, µM (top dose mostly 130 µM), inactives show at the highest dose activity change, negative = inhibition, actives largely listed as inhibitors. 350,000 tested, 0.28% active. Tyrosyl-DNA phosphodiesterase 1 (Homo sapiens), Q9NUW8; note: % is set by controls: 0 for no effect and ±100 for the full control effect; nearly all actives have a fitted effect of over 40% in size
Target sequence (Q9NUW8 whole entry, looked up): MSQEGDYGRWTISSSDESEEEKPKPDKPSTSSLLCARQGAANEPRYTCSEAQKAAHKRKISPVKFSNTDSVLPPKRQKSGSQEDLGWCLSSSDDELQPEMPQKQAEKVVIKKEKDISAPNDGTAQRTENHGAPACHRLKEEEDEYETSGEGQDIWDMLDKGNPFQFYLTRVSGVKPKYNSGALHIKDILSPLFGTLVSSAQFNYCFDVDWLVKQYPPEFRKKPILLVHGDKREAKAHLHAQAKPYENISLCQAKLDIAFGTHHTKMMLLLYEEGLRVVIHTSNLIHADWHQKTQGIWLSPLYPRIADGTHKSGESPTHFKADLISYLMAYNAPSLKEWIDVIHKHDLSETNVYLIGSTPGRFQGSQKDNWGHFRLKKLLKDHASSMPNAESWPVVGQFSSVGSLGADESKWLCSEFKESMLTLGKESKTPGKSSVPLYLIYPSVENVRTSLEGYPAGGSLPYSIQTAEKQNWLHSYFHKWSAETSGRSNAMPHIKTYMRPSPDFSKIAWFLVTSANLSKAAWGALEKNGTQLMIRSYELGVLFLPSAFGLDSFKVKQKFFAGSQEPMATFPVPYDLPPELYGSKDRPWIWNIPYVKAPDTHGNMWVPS
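Compounds were preincubated with Tdp1 (1 nM final) for 15 min at room temperature before substrate (15 nM final) started a 5 min reaction; beads (10 ug/ml final) were then added for 10 min before AlphaScreen detection.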
* hit, by the source's call; ? = inconclusive; . = no result given; [ ] = remark or other dose. Compounds with a hit are over-represented: about 17% of the library has one in this group of screens. Unless noted, calls come from the whole dose curve; as a rule, active = well fitted curve in the direction sought with a large enough effect; inconclusive = small, poorly fitted or top-dose-only effect, or another doubt; inactive = no such curve, though single readings can be large; an effect the other way counts as inactive or inconclusive. Potency is the fitted concentration of half-maximal effect.

SMILES	TDP1 cell noCPT	ClpP mod	TDP1 cell CPT	TDP1 inh
CC(C)(C)c1ccc(C(=O)N2CCC(=O)N([C@H](COCc3ccccc3)Cc3ccccc3)CC2)cc1	?	1%	?	.
COc1ccccc1NC(=O)CN1CCCCCC1	-23%	.	9%	0%
O=C(NCC1CC1)[C@H]1C[C@@H]1[C@H](NP(=O)(c1ccccc1)c1ccccc1)c1ccccc1	.	.	.	6%
O=C1NC(=O)c2cc(NC(=O)C3CCCCC3)ccc21	-1%	25µM*	-2%	5%
Cn1cccc1C(=O)N1CCC[C@@]2(CCN(Cc3ccccc3)C2)C1	-18%	.	-6%	.
Cc1cc(C)n(-c2nc3c(c(=O)[nH]c(=O)n3C)n2CC(O)COc2ccc(Cl)cc2Cl)n1 (configuration not stated)	5.8µM*	-17%	6.5µM*	2%
Cc1nn(-c2ccccc2)c(Cl)c1/C=N/NC(=O)c1cccc(S(=O)(=O)N2CCCC2)c1	10µM*	-1%	-28%	4%
CCOC(=O)N1C/C(=C\c2ccccc2)C(=O)/C(=C/c2ccccc2)C1	3.7µM*	0%	4.6µM*	9%
O=C1C(C=Nc2ccccc2)=C(O)c2ccccc21	-18%	1%	-21%	2%
Cc1ccc2c(c1)c1c3n2CCN(C(=O)CCl)C3CCC1 (configuration not stated)	3.3µM*	.	4.6µM*	.
CCn1c(=O)cc(OCC(=O)N2CCN(c3cccc(Cl)c3)CC2)c2ccccc21	15µM*	-9%	23µM*	5%
COC(=O)c1ccc(NC(=O)C(=O)NCC(c2cccnc2)N2CCc3ccccc32)cc1 (configuration not stated)	16µM*	0%	15µM*	1%
COc1cc(C(=O)NCC(c2ccc3c(c2)OCO3)N2CCN(C)CC2)cc(OC)c1OC (configuration not stated)	-11%	1%	0%	4%
COc1ccc(C)c2sc(N(CCCN(C)C)C(=O)CS(=O)(=O)c3ccc(F)cc3)nc12	-19%	.	-50%	.
CCCCNc1nccnc1-c1cccc(C=O)c1	?	5%	18µM*	.
Cc1ccc(C)c(Nc2nc(-c3ccncc3)nc3ccccc23)c1	?	0%	-28%	.
COc1ccc(C2COc3cc(O)ccc3C2)c(OC)c1O (configuration not stated)	16µM*	-4%	18µM*	.
COc1ccc(NC(=O)c2ccc(-c3ccc(-c4noc(C)n4)cc3C)cc2)cc1OCCN(C)C	2.6µM*	.	5.2µM*	21%
C#CCSc1nc(-c2cccs2)ccc1C#N	-30%	32µM*	-9%	2%
Cc1ccccc1Nc1c(-c2ccco2)nc2c(C)cccn12	21µM*	4%	23µM*	15%
CCOc1ccccc1N(C)C(=O)C1CCN(S(=O)(=O)c2cccc3nonc23)CC1	13µM*	2%	?	2%
Cc1cc(N(C)C)cc(C)c1C=O	0%	1%	-7%	.
CC(C)[C@@H](CC(=O)N[C@@H]1CCNC[C@H]1C(=O)N[C@H](CC(=O)N[C@@H](CCC(=O)O)CC(=O)O)Cc1c[nH]c2ccccc12)NC(=O)C[C@H](Cc1c[nH]c2ccccc12)NC(=O)[C@@H]1CCCC[C@H]1N	.	.	.	2%
Cc1ccc(NCc2nc3ccccc3n2C)cc1	?	14µM*	?	-9%
CCN1CCN(c2nc3ccccc3nc2NS(=O)(=O)c2ccc(NC(C)=O)cc2)CC1	-2%	-19%	1%	1%
SMILES	TDP1 cell noCPT	ClpP mod	TDP1 cell CPT	TDP1 inh
COc1ccc(C)cc1NC(=O)C1CCN(S(=O)(=O)c2ccc3c(c2)NC(=O)CO3)CC1	-9%	0%	-26%	4%
CCn1c(SCC(=O)Nc2ccc(OC)cc2OC)nc2nc3c(cc2c1=O)COC(C)(C)C3	?	.	-28%	0%
CCc1cccc(CC)c1NC(=O)C(CC)n1nc(C)n2c(cc3cc(C)ccc32)c1=O (configuration not stated)	21µM*	-6%	?	8%
Cc1cccc(OCC(=O)N2CCC3(CC2)CC(=O)c2ccccc2O3)c1	?	.	-10%	-3%
COc1ccc(C(=O)NC2CCCN(Cc3ccccc3F)C2)c(OC)c1OC (configuration not stated)	5.2µM*	.	?	.
CC(=O)OC1C[C@]2(C)[C@@H](CC(O)C3[C@]4(C)CCC(O)C(C)[C@@H]4CC[C@]32C)/C1=C(/CCC=C(C)C)C(=O)O (some centres not stated)	3%	.	10%	-2%[56.1 µM]
Cc1cc(O)c(-c2ccnc3cc(-c4ccccc4)nn23)cc1Cl	?	?	?	-3%
COc1ccc(CNC(=O)C2CCN(S(=O)(=O)Cc3ccccc3)CC2)cc1	-6%	1%	?	3%
Cc1ccc(S(=O)(=O)N2CCN(c3nc(-c4ccncc4)nc4ccccc34)CC2)cc1	11µM*	2%	-16%	-11%
COc1ccc2nc3sc(C(=O)N4CCN(c5ccc(F)cc5)CC4)cc3cc2c1	-26%	-1%	15%	-2%[12.3 µM]
CCNc1ncc2ncc(=O)n(C[C@H]3CCCO3)c2n1	21µM*	.	12µM*	.
COc1ccccc1CNC(=O)CSC1=Nc2ccccc2N=C(c2ccc(F)cc2)C1	?	-1%	26µM*	2%
Cc1ccccc1NC(=O)/C=C/c1ccc([N+](=O)[O-])s1	0.82µM*	1%	0.92µM*	3%
N#Cc1nc(-c2ccc(OCc3ccc(Cl)cc3)cc2)oc1N1CCCC1	?	0%	-18%	5%
O=C(NCc1ccccc1)c1ccc(NC(=O)c2nsc3ccccc23)cc1	?	122%	?	3%
O=C(c1cc(-c2cccnc2)nc2ccc(Br)cc12)N1CCN(c2ncccn2)CC1	18µM*	-3%	?	-2%
CCCCOc1ccc(N(CC(=O)NC2CCCCC2)C(=O)c2snc(C(N)=O)c2N)cc1	16µM*	-1%	?	4%
CCOC(=O)c1cc(C(C)(C)C)oc1CNC(=O)c1c(C)oc2c1CCCC2	?	-6%	?	2%
CCOc1ccc(NC(=O)CN(C)C(=O)CCc2ccccc2Cl)cc1OCC	-2%	1%	-5%	1%
Cc1cc2nc(-c3ccc(SCc4ccc(C(=O)O)cc4)nc3)[nH]c2cc1C	?	.	?	22µM*
Cc1cc(-c2ccc(C)c(S(=O)(=O)N3CCC(C)CC3)c2)on1	?	-3%	?	3%
CN(/N=C/c1cc(Cl)ccc1O)C1=NS(=O)(=O)c2ccccc21	18µM*	-1%	16µM*	.
CN1C(=S)SC(N(O)C(=O)Nc2ccc(Cl)c(Cl)c2)C1(C)C (configuration not stated)	16µM*	-3%	21µM*	8%
COCCNC(=S)N(CCc1c(C)[nH]c2ccc(Cl)cc12)Cc1cccs1	?	.	?	8%
CCC1(C2CCN(Cc3ccc(C)s3)CC2)NC(=O)N(CC2COc3ccccc3O2)C1=O (configuration not stated)	21µM*	.	?	.

Screening results: PubChem, National Center for Advancing Translational Sciences (NCATS)
